An excerpt weighted towards active compounds, which were near 19% of everything screened.
IL1B secr inh – blocks inflammasome-driven IL-1 beta release; actives 4.7% (n = 360,000); THP-1 LPS/ATP IL-1B secretion, AlphaLISA, 16 h; active compounds read low; activity change, % at 57.5 µM; in the data active = activity change below about -50%; inconclusive = mostly about -30% to -49%
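THP-1 cells pretreated 1 hr with compounds (up to 57.5 uM final), then stimulated with LPS (250 ng/mL final) plus ATP (1.25 mM final); secreted IL-1B measured by AlphaLISA after 16 hr, decreased signal indicating inhibition.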
DT40 TDP1 no CPT – qHTS for Inhibitors of human tyrosyl-DNA phosphodiesterase 1 (TDP1): qHTS in cells in absence of CPT; actives 15% (n = 420,000); Potency, µM (doses to about 46.2 µM), actives largely listed as inhibitors; AID 686978, 2013; DT40 Tdp1-/- hTDP1 cells, no CPT, ATP luminescence, 48 h; also: nearly all actives have a fitted effect of over 55% in size
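Camptothecin absent (DMSO only). Human TDP1-complemented DT40 knockout cells, 400 cells/well, 37 °C for minimum 48 hr; ATP measured via CellTiter-Glo, 30 min dark incubation, luminescence.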
HT1080NT lethal – kills 2HG-producing HT-1080-NT fibrosarcoma cells | HT-1080-NT fibrosarcoma viability, CellTiter-Glo ATP luminescence, 48 h | Potency, µM (highest dose often 46.1 µM), actives largely listed as cytotoxic | actives 1.6% (n = 360,000) | AID 686970;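 also: NT is the 2HG producing partner of a matched IDH1 knockdown line; nearly all actives have a fitted effect of over 55% in size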
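HT-1080-NT fibrosarcoma cells (2HG-overproducing), 750 cells/well in RPMI with 5% FBS, dosed after 2 h and incubated 48 h at 37C. CellTiter-Glo luminescence normalized to DMSO and no-cell wells; concentration-response curves fitted and classed.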
TDP1 cell CPT – growth inhibition of DT40 Tdp1-/-;hTDP1 cells with camptothecin (screen for TDP1 inhibitors); chicken DT40 Tdp1-/-;hTDP1 cells + 20 nM CPT, ATP luminescence, 48 h; Potency, µM (highest dose often 46.2 µM), actives largely listed as inhibitors; actives 12% (n = 420,000); also: nearly all actives have a fitted effect of over 55% in size
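Cell growth measured by CellTiter-Glo luminescence after a minimum 48 h, 37 C compound exposure with 20 nM CPT in Tdp1-knockout DT40 cells stably expressing hTDP1, seeded 400/well; qHTS titration format.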
HT1080 IDH1KD tx – HT-1080 IDH1 knockdown cell toxicity (counter line); HT-1080 IDH1 knockdown viability, ATP luminescence, 48 h; Potency, µM (top dose mostly 46.1 µM), hits mostly cytotoxic; actives 2% (n = 360,000)
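% activity derives from luminescence (CellTiter-Glo), normalised to DMSO and no-cell wells. HT-1080-IDH1KD cells, 750/well, had 48 h compound exposure at 37 °C.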
Of the large screens only hits and unclear results are named; the others gave an inactive call. Unless noted, calls follow the shape of the dose curve; as a rule, active = well fitted curve in the direction sought with a large enough effect; inconclusive = small, poorly fitted or top-dose-only effect, or another doubt; inactive = no such curve, though single readings can be large; an effect the other way counts as inactive or inconclusive.

COc1cc2c(c(OC)c1OC)-c1ccc(O)cc1C(NC(C)=O)CC2 (configuration not stated)	DT40 TDP1 no CPT 0.18µM, HT1080NT lethal inconclusive, TDP1 cell CPT 0.21µM, HT1080 IDH1KD tx inconclusive
CCCCCCCCCCCCCCCCCC[N+](C)(C)CCC[Si](OC)(OC)OC	DT40 TDP1 no CPT 12µM, TDP1 cell CPT 24µM (no result: IL1B secr inh, HT1080NT lethal, HT1080 IDH1KD tx)
CCc1ccc(-n2c(O)c(C(C)=O)c(=O)[nH]c2=O)cc1 (tested in a mixture with another compound)	none
CC(C)N1CC=C(c2c[nH]c3ccccc23)CC1	DT40 TDP1 no CPT 4.6µM, TDP1 cell CPT 7.3µM
CC[C@@H](CO)NC(=O)[C@H]1C=C2c3cccc4c3c(cn4C)C[C@H]2N(C)C1	DT40 TDP1 no CPT 13.3µM, TDP1 cell CPT 8.41µM (no result: IL1B secr inh, HT1080NT lethal, HT1080 IDH1KD tx)
Cc1nc2ccccc2c(=O)n1-c1ccncc1	none
COc1ccc(-n2c(/C=C\c3ccccc3F)nc3ccccc3c2=O)c(OC)c1	DT40 TDP1 no CPT 23µM, TDP1 cell CPT 15µM (no result: IL1B secr inh, HT1080NT lethal, HT1080 IDH1KD tx)
O=c1c2ccccc2nc(/C=C/c2ccc(O)c(O)c2)n1-c1ccccc1	DT40 TDP1 no CPT 26µM, TDP1 cell CPT inconclusive
COc1cc2c3c(c1OC)-c1cc(O)ccc1CC3NCC2 (configuration not stated)	DT40 TDP1 no CPT inconclusive
COc1ccc2c(c1OC)C(=O)OC2c1c(O)n(C2CCCCC2)c(=O)[nH]c1=O (configuration not stated)	none
CC(=O)Nc1ccc(OCC(O)Cn2c3ccccc3c3ccccc32)c(C)c1 (configuration not stated)	IL1B secr inh -59.9, DT40 TDP1 no CPT 18.4µM, HT1080NT lethal inconclusive, TDP1 cell CPT inconclusive, HT1080 IDH1KD tx inconclusive
Cc1cc(/C=C2\C(=O)NC(=O)N(c3ccccc3F)C2=O)c(C)n1-c1cc(C(=O)O)cc(C(=O)O)c1	none
COc1cccc(/C=C2\N=C(c3cncc(Br)c3)OC2=O)c1	DT40 TDP1 no CPT 23µM, TDP1 cell CPT inconclusive
ClC1=C(Cl)C(Cl)=C(Cl)C1=C/C=C/c1ccccc1	DT40 TDP1 no CPT 3.26µM, TDP1 cell CPT 5.17µM
CCN(CC)P(=O)(Nc1ccc(Br)cc1)c1c(C)nn(CCC#N)c1NC(=O)c1ccc(Cl)cc1 (configuration not stated)	DT40 TDP1 no CPT inconclusive, TDP1 cell CPT inconclusive
COc1ccc(OC)c(C(O)C(C)N)c1 (configuration not stated)	none
O=c1c2ccccc2nc(/C=C/c2cccnc2)n1Cc1ccccc1	IL1B secr inh inconclusive, DT40 TDP1 no CPT 23µM, HT1080NT lethal inconclusive, TDP1 cell CPT inconclusive, HT1080 IDH1KD tx inconclusive
COc1ccc(-c2ccc(OC)c(OC)c2OC)cc1	DT40 TDP1 no CPT 5.2µM, HT1080NT lethal inconclusive, TDP1 cell CPT 15µM, HT1080 IDH1KD tx inconclusive
O=[N+]([O-])c1ccc(N2CCNCC2)cc1NCC1CCCO1 (configuration not stated)	none
CC1C=CCCC12C(=O)NC(=O)NC2=O (configuration not stated)	none
CCCCCC[N+](=O)[O-]	none
COc1ccc(C(C)=O)cc1CN1CC=C(c2ccccc2)CC1	DT40 TDP1 no CPT inconclusive, TDP1 cell CPT inconclusive
CCOc1ccc(CCNC(=O)c2cc3c(-c4ccc(OC)c(OC)c4)nn(C)c3s2)cc1OCC	DT40 TDP1 no CPT 3.7µM, TDP1 cell CPT 4.1µM (no result: IL1B secr inh, HT1080NT lethal, HT1080 IDH1KD tx)
CCCCCCCCCCCCCCCC[N+](C)(C)C	DT40 TDP1 no CPT 1.8µM, HT1080NT lethal 12µM, TDP1 cell CPT 2.3µM, HT1080 IDH1KD tx inconclusive
Cc1ccc(N2C(=O)NC(=O)C3(Cc4ccccc4N4CCN(c5ccccc5)CC43)C2=O)cc1 (configuration not stated)	none
CCS(=O)(=O)C(C)(C)S(=O)(=O)CC	none (no result: IL1B secr inh, HT1080NT lethal, HT1080 IDH1KD tx)
COc1ccccc1-n1c(/C=C/c2ccccc2)nc2ccccc2c1=O	DT40 TDP1 no CPT 26µM, TDP1 cell CPT inconclusive (no result: IL1B secr inh, HT1080NT lethal, HT1080 IDH1KD tx)
COC[C@H]1OC(=O)c2coc3c2[C@@]1(C)C1=C(C3=O)[C@H]2CCC(=O)[C@@]2(C)C[C@H]1OC(C)=O	DT40 TDP1 no CPT inconclusive, TDP1 cell CPT 9.44µM (no result: IL1B secr inh, HT1080NT lethal, HT1080 IDH1KD tx)
C[C@]12CC[C@H]3[C@@H](CCC4=C(O)C(=O)CC[C@@H]43)[C@@H]1CC[C@@H]2OC(=O)CCC1CCCC1	none (no result: IL1B secr inh, HT1080NT lethal, HT1080 IDH1KD tx)
O=C(COc1ccccc1[N+](=O)[O-])N1CCN(CCc2ccncc2)CC1	DT40 TDP1 no CPT inconclusive (no result: IL1B secr inh, HT1080NT lethal, HT1080 IDH1KD tx)
O=c1c2ccccc2nc(/C=C/c2ccccc2)n1-c1ccccc1O	DT40 TDP1 no CPT 23µM (no result: IL1B secr inh)
CCN1C(=O)CC(=O)N(CC)C1=S	none
CC(C)C[C@H](NP(=O)(O)O[C@@H]1O[C@@H](C)[C@H](O)[C@@H](O)[C@H]1O)C(=O)N[C@@H](Cc1c[nH]c2ccccc12)C(=O)O	none
CCOC(=O)C1(CCCc2ccccc2)CCN(C2CCCC2)CC1	IL1B secr inh -73.7, DT40 TDP1 no CPT inconclusive, TDP1 cell CPT 18.4µM
Cc1cc(C=C2C(=O)NC(=O)NC2=O)c(C)n1-c1ccc2c(c1)OCO2	none
FC(F)(F)C1=NC(C(F)(F)F)=NP(N2CCOCC2)(N2CCOCC2)=N1	none
Cc1ccc(NC(=O)[C@@H](NC(=O)N2C[C@H]3C[C@@H](C2)c2cccc(=O)n2C3)C(C)C)cc1	none
CCN1CCN(c2ccc(N)cc2C)CC1	DT40 TDP1 no CPT 13µM, TDP1 cell CPT 11.6µM
COc1ccc(-n2c(C)cc(C(=O)C[N+]34CCN(CC3)CC4)c2C)cc1	DT40 TDP1 no CPT inconclusive
CCOC(=O)c1c(-n2c(C)cc(C=C3C(=O)NC(=O)NC3=O)c2C)sc2c1CCCC2	DT40 TDP1 no CPT 18.4µM, TDP1 cell CPT inconclusive
NC(=O)c1ccc(N)nc1	DT40 TDP1 no CPT 4.1µM, HT1080NT lethal 2.6µM, TDP1 cell CPT 5.8µM, HT1080 IDH1KD tx 4.6µM
O=C(O)c1nn(Cc2ccc(Cl)c(Cl)c2)c2ccccc12	none (no result: IL1B secr inh, HT1080NT lethal, HT1080 IDH1KD tx)
COc1cccc(N2CCN(C(=O)C3CCN(S(=O)(=O)c4ccc5c(c4)oc(=O)n5C)CC3)CC2)c1	DT40 TDP1 no CPT 18µM, TDP1 cell CPT 16µM
CC(C)OP(=O)(OC(C)C)C(Nc1ccc([N+](=O)[O-])cc1)c1cccc([N+](=O)[O-])c1 (configuration not stated)	DT40 TDP1 no CPT 18µM, TDP1 cell CPT inconclusive, HT1080 IDH1KD tx inconclusive

Source: PubChem BioAssay (National Center for Advancing Translational Sciences (NCATS))
